Values without a mark were called inactive. The rule behind the calls is not given here.
target: Pantothenate synthetase (Mycobacterium tuberculosis (strain ATCC 25618 / H37Rv)) (UniProt P9WIL5); assay: Coupled enzyme confirmation of inhibitors against recombinant Mtb PanC (AID 375); conditions: coupled enzyme assay; at 10 µM, active compounds read high;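 note: 0% = full reaction with vehicle and 100% = no enzyme background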
Sequence (P9WIL5 whole entry, looked up): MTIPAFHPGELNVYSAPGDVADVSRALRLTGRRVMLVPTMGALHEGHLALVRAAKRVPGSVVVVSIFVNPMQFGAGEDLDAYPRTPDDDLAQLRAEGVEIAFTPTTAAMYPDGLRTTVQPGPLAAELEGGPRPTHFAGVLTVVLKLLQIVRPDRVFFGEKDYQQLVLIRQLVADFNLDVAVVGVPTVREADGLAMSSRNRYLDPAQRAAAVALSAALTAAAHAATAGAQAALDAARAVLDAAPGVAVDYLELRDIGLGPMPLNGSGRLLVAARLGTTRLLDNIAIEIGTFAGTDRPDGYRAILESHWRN

Q: `O=C(CN1CCN(c2ccccn2)CC1)N1c2ccccc2CCc2ccccc21` was tested. Which inhibition did it give?
A: Its inhibition is 0%.

Q: `CCSc1nnc2c(n1)OC=Nc1ccc(Br)cc1-2` was tested. Which inhibition did it give?
A: Its inhibition is 2%.

Q: How did the inhibition turn out when `O=C(c1cc(-c2cccc(O)c2)on1)N1CCN(C(c2ccccc2)c2ccccc2)CC1` was run?
A: The inhibition was 8%.

Q: With `COc1ccc(C(=O)Cn2c(N3CCCCC3)nc3c2c(=O)n(C)c(=O)n3C)cc1OC` as the compound, how does the inhibition read?
A: The inhibition was 6%.

Q: How did the inhibition turn out when `CCn1cc(C(=O)N2CCN(C(=O)c3ccco3)CC2)c2cc(OC)c(OC)cc2c1=O` was run?
A: Its inhibition is 0%.

Q: How did the inhibition turn out when `Cc1ccc(NS(=O)(=O)c2cn(C)cn2)cc1` was run?
A: Its inhibition is 5%.

Q: With `N#CC1=C(N)Oc2c(ccc3cccnc23)C1c1cccnc1` (stereo unspecified) as the compound, how does the inhibition read?
A: Its inhibition is 0%.

Q: `Cc1ncc(CO)c2c1OC(C)(C)OC2` was tested. Which inhibition did it give?
A: The inhibition was 0%.

Q: `Cc1ccc(-n2ncc3c(=O)[nH]c(SCC(=O)N4CCN(c5ccccc5)CC4)nc32)cc1` was tested. Which inhibition did it give?
A: Its inhibition is 0%.

Q: With `COC(=O)C1=C(CSCc2ccco2)NC(=O)NC1c1cc(C)ccc1C` (stereo unspecified) as the compound, how does the inhibition read?
A: Its inhibition is 3%.

Q: How did the inhibition turn out when `Cc1ccc(S(=O)(=O)Cc2ccc(C(=O)N3CCN(Cc4ccccc4)CC3)o2)cc1` was run?
A: The inhibition was 3%.

Q: `COc1ccc(OC)c(C2=NOC(C(=O)Nc3cc(C)nn3-c3ccccc3)C2)c1` (stereo unspecified) was tested. Which inhibition did it give?
A: The inhibition was 0%.

Q: With `CC(C)(C)N=C1NC(=NC(C)(C)C)c2ccccc21` as the compound, how does the inhibition read?
A: The inhibition was 0%.

Q: `CC(C)CC1NC2(C(=O)N(C)c3ccccc32)C2C(=O)N(C(C)C)C(=O)C12` (stereo unspecified) was tested. Which inhibition did it give?
A: Its inhibition is 0%.

Q: With `Cc1nc(C)c(C(=O)C2=C(O)C(=O)N(CCN3CCOCC3)C2c2ccco2)s1` (stereo unspecified) as the compound, how does the inhibition read?
A: The inhibition was 9%.

Q: How did the inhibition turn out when `c1ccc(Cn2nnnc2CN2CCN(c3ncccn3)CC2)cc1` was run?
A: The inhibition was 1%.

— PubChem BioAssay
